Inconclusive results are not listed. Active and inactive are the calls of the source. Calls come from the whole dose curve; as a rule, active = well fitted cell-killing curve with a large enough effect; inconclusive = small, poorly fitted or top-dose-only effect, or effect the other way; inactive = flat fitted curve, though single readings scatter.
Experiments:
Test in all cases: Primary qHTS to identify gynecologic anti-cancer compounds using libraries of approved drugs and bioactive compounds (AID 1345084); note: nearly all actives have a fitted effect of over 55% in size
Conditions in all cases: Gynecologic cancer cell panel viability, ATPlite luminescence, 48 h; series mostly up to 57.5 µM
OV90 = test system: OV90
In short: (§1)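 Five-concentration response, 48 h; readout is ATP-driven luciferase luminescence.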

PA-1 = test system: PA-1
In short: as §1

SKOV3 = test system: SKOV3
In short: as §1

Tov-21-G = test system: Tov-21-G
In short: as §1

Tov112D = test system: Tov112D
In short: as §1
% is set by controls: 0 for no effect and ±100 for the full control effect.

C[C@@H]1O[C@@H](O[C@H]2[C@H](OC(=O)[C@]34CCC(C)(C)C[C@H]3C3=CCC5[C@@]6(C)C[C@@H](O)[C@@H](O)[C@@](C)(CO)C6[C@H](O)C[C@@]5(C)[C@]3(C)CC4)OC[C@H](O)[C@@H]2O)[C@H](O)[C@H](O)[C@H]1O[C@@H]1OC[C@@H](O)[C@H](O[C@H]2O[C@H](C)[C@@H](O)[C@H](O)[C@@H]2O)[C@H]1O (stereo not given in full)
inactive: activity change, negative = cytotoxicity (OV90) 9.69% [at 11.6 µM] | activity change, negative = cytotoxicity (PA-1) 12.4% [at 11.6 µM] | activity change, negative = cytotoxicity (SKOV3) -1.53% [at 11.6 µM] | activity change, negative = cytotoxicity (Tov-21-G) 0.722% [at 11.6 µM] | activity change, negative = cytotoxicity (Tov112D) 3.92% [at 11.6 µM]

Cc1nc(-c2cccnc2)sc1C(=O)Nc1ccccc1-c1cn2c(CN3CCOCC3)csc2n1
inactive: Potency (OV90) | Potency (PA-1) | Potency (SKOV3) | Potency (Tov-21-G) | Potency (Tov112D)

COC(=O)C(CC1CCCC1)c1ccc(S(C)(=O)=O)cc1 (stereo not given)
inactive: Potency (OV90) | Potency (PA-1) | Potency (SKOV3) | Potency (Tov-21-G) | Potency (Tov112D)

N=C(N)c1ccc2nc(-c3cc(CC(=O)NC(CC(=O)O)C(=O)O)cc(-c4cc(S(N)(=O)=O)ccc4O)c3O)[nH]c2c1 (stereo not given)
inactive: Potency (OV90) | Potency (PA-1) | Potency (SKOV3) | Potency (Tov-21-G) | Potency (Tov112D)

C[C@@H]1O[C@@H](OC2C(O[C@H]3[C@H](O[C@H]4CC[C@@]5(C)C(CC[C@]6(C)C5CC=C5C7CC(C)(C)CC(O)[C@]7(C)CC[C@]56C)C4(C)C)O[C@H](C(=O)O)[C@@H](O)[C@@H]3O)OC(CO)C(O)C2O)[C@H](O)[C@H](O)[C@H]1O (stereo not given in full)
inactive: activity change, negative = cytotoxicity (OV90) 7.68% [at 11.6 µM] | activity change, negative = cytotoxicity (PA-1) 0.277% [at 11.6 µM] | activity change, negative = cytotoxicity (SKOV3) 6.34% [at 11.6 µM] | activity change, negative = cytotoxicity (Tov-21-G) 5% [at 11.6 µM] | activity change, negative = cytotoxicity (Tov112D) 11.6% [at 11.6 µM]

CC(=O)OC1CC(C(C)(C)O)OC2CCC3(C)OC4=C(C(=O)C=C5C(C)C(OC(C)=O)C6(C)C(C)OC546)C(O)C3C12C (stereo not given)
inactive: Potency (OV90) | Potency (PA-1) | Potency (SKOV3) | Potency (Tov-21-G) | Potency (Tov112D)

CC1(C)C(=O)N2c3ccccc3C(O)(CC(C(=O)O)n3cnc4ccccc4c3=O)C2N1O (stereo not given)
inactive: Potency (OV90) | Potency (PA-1) | Potency (SKOV3) | Potency (Tov-21-G) | Potency (Tov112D)

C[C@@H]1O[C@@H](O[C@H]2[C@H](Oc3cc(O)c(C(=O)CCc4ccc(O)cc4)c(O)c3)O[C@H](CO)[C@@H](O)[C@@H]2O)[C@H](O)[C@H](O)[C@H]1O
inactive: Potency (OV90) | Potency (PA-1) | Potency (SKOV3) | Potency (Tov-21-G) | Potency (Tov112D)

COc1cc(C2Oc3c(OC)cc(/C=C/C(=O)OC4CC(O)(C(=O)O)CC(O)C4O)cc3C2CO)ccc1O (stereo not given)
inactive: Potency (OV90) | Potency (PA-1) | Potency (SKOV3) | Potency (Tov-21-G) | Potency (Tov112D)

OC[C@H]1O[C@@H](OCc2ccccc2)[C@H](O)[C@@H](O)[C@@H]1O
inactive: Potency (OV90) | Potency (PA-1) | Potency (SKOV3) | Potency (Tov-21-G) | Potency (Tov112D)

COC(=O)c1ccc(OC)cc1O[C@@H]1O[C@H](CO[C@@H]2OC[C@@H](O)[C@H](O)[C@H]2O)[C@@H](O)[C@H](O)[C@H]1O
inactive: Potency (OV90) | Potency (PA-1) | Potency (SKOV3) | Potency (Tov-21-G) | Potency (Tov112D)

C=C1CC[C@@H]2[C@](C)(CO)[C@H](O[C@@H]3O[C@H](CO)[C@@H](O)[C@H](O)[C@H]3O)CC[C@@]2(C)[C@@H]1C/C=C1/C(=O)OC[C@H]1O
inactive: Potency (OV90) | Potency (PA-1) | Potency (SKOV3) | Potency (Tov-21-G) | Potency (Tov112D)

C=C1C(O)C(O)C2(CC3C(C)=CCC4C(C)(C(=O)O)CCCC34C)OC2C1O (stereo not given)
inactive: Potency (OV90) | Potency (PA-1) | Potency (SKOV3) | Potency (Tov-21-G) | Potency (Tov112D)

CC(=O)[C@@H]1C[C@H](C(C)(C)O[C@@H]2O[C@H](CO)[C@@H](O)[C@H](O)[C@H]2O)CC[C@@]2(CO)OC(=O)C[C@@H]12
inactive: Potency (OV90) | Potency (PA-1) | Potency (SKOV3) | Potency (Tov-21-G) | Potency (Tov112D)

OC[C@H]1O[C@@H](OCc2ccccc2)[C@H](O[C@@H]2OC[C@@H](O)[C@H](O)[C@H]2O)[C@@H](O)[C@@H]1O
inactive: Potency (OV90) | Potency (PA-1) | Potency (SKOV3) | Potency (Tov-21-G) | Potency (Tov112D)

OC[C@@]1(O)CO[C@H](OC[C@H]2O[C@@H](OCCc3ccccc3)[C@H](O)[C@@H](O)[C@@H]2O)[C@@H]1O
inactive: Potency (OV90) | Potency (PA-1) | Potency (SKOV3) | Potency (Tov-21-G) | Potency (Tov112D)

COC(=O)C1=CO[C@@H](O[C@@H]2O[C@H](CO)[C@@H](O)[C@H](O)[C@H]2O)[C@@H]2[C@@H](C(=O)O)CC[C@H]12
inactive: Potency (OV90) | Potency (PA-1) | Potency (SKOV3) | Potency (Tov-21-G) | Potency (Tov112D)

CC(=O)O[C@H]1C[C@@H](O)C(C)(C)C2C[C@@H](OC(C)=O)[C@@]3(C)C4=CCC(C(CO)CC(O)C5OC5(C)C)[C@]4(C)CCC3[C@]21C (stereo not given in full)
inactive: Potency (OV90) | Potency (PA-1) | Potency (SKOV3) | Potency (Tov-21-G) | Potency (Tov112D)

CC(=O)c1c(C)cccc1O[C@@H]1O[C@H](CO)[C@@H](O)[C@H](O)[C@H]1O
inactive: Potency (OV90) | Potency (PA-1) | Potency (SKOV3) | Potency (Tov-21-G) | Potency (Tov112D)

CNc1nc(Nc2cn(C(C)(C)C#N)nc2C)ncc1C(F)(F)F
inactive: Potency (OV90) | Potency (PA-1) | Potency (SKOV3) | Potency (Tov-21-G) | Potency (Tov112D)

CC(C)=CCC[C@](C)(O[C@@H]1O[C@H](CO[C@@H]2O[C@@H](CO)[C@H](O)[C@H]2O[C@@H]2OC[C@@H](O)[C@H](O)[C@H]2O)[C@@H](O)[C@H](O)[C@H]1O)[C@H]1CC[C@]2(C)[C@@H]1[C@H](O)CC1[C@@]3(C)CC[C@H](O[C@@H]4O[C@H](CO)[C@@H](O)[C@H](O)[C@H]4O[C@@H]4O[C@H](CO)[C@@H](O)[C@H](O)[C@H]4O)C(C)(C)C3CC[C@]12C (stereo not given in full)
inactive: activity change, negative = cytotoxicity (OV90) -2.38% [at 6.55 µM] | activity change, negative = cytotoxicity (PA-1) 11.1% [at 6.55 µM] | activity change, negative = cytotoxicity (SKOV3) 24.5% [at 6.55 µM] | activity change, negative = cytotoxicity (Tov-21-G) 0.809% [at 6.55 µM] | activity change, negative = cytotoxicity (Tov112D) 0.454% [at 6.55 µM]
